Laboratory results: PubChem BioAssay (NCATS)
Results filed as inconclusive are left out. Unmarked numbers belong to inactive results. The call rests on the fitted dose curve; in most records, active means well fitted curve in either direction with a large enough effect (not every such curve was filed as active); inconclusive means small, poorly fitted or top-dose-only effect, or another doubt; inactive means flat fitted curve, though single readings scatter.

assay: Stat Signaling Pathway (AID 446); conditions: ME-180 (cervical carcinoma) SIE beta-lactamase reporter, IL-6 stimulated, 5 h; at 38 µM (top of the series);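 further: ME-180 cervical cancer cells given 40 pM IL-6 alongside compound; SIE-controlled beta-lactamase reporter measured as 460/530 nm FRET emission ratio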
Summary of the method: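 Emission at 460 and 530 nm (excitation 405 nm) reports SIE-controlled beta-lactamase in ME-180 cells. Cells received compound with 40 pM IL-6 for 5 hrs at 37 C; data scaled between 300 pM IL-6 and 125 nM JAK-inhibitor controls.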
On the % scale 0 is the no-effect control and ±100 the full control effect.

Compound | activity, negative = inhibition
CN(C)CCCN1c2ccccc2Sc2ccc(Cl)cc21 | -20.2%
CCCCCCCCCCCCCCCC(=O)NCCO | -2.15%
CN(C)CCC=C1c2ccccc2CCc2ccccc21 | 28.3%
